LMNA splice mod = qHTS Assay for Modulators of Lamin A Splicing; HeLa LMNA splicing GFP/RFP minigene ratio, 48 h; Potency, µM (titrated, usually from 46.1 µM), without a hit: at the highest dose ratio change, negative = inhibition, actives largely listed as inhibitors; 0.01% of 200,000 active; AID 1487, 2009; active = well fitted inhibition curve with a large enough effect in the signal ratio, with a control signal flat, not every such curve was filed as active; inconclusive = small, poorly fitted or top-dose-only effect, or effect the other way, or a change in a side signal; the % refers to the signal ratio; note: potency is the fitted concentration of half-maximal effect
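S3 HeLa cells stably expressing lamin A-EGFP splicing minigene plus DsRed2, 600 cells/well, 48 h compound exposure at 37C. Laser-scanning cytometry; analysed as GFP (500-530 nm)/RFP (575-640 nm) total intensity ratio; 0.5% DMSO vehicle.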
ALDH1A1 block = qHTS Assay for Inhibitors of Aldehyde Dehydrogenase 1 (ALDH1A1) | Potency, µM (highest dose often 75.3 µM), for inactives: at the highest dose activity, negative = inhibition, hits mostly inhibitors | 7.3% of 220,000 active | AID 1030, 2008 | Purified ALDH1A1, NADH fluorescence, propionaldehyde substrate | Aldehyde dehydrogenase 1A1 (Homo sapiens), P00352;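 note: potency is the fitted concentration of half-maximal effect; plate controls were no enzyme wells and a reference inhibitor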
Target sequence (P00352 whole entry, looked up): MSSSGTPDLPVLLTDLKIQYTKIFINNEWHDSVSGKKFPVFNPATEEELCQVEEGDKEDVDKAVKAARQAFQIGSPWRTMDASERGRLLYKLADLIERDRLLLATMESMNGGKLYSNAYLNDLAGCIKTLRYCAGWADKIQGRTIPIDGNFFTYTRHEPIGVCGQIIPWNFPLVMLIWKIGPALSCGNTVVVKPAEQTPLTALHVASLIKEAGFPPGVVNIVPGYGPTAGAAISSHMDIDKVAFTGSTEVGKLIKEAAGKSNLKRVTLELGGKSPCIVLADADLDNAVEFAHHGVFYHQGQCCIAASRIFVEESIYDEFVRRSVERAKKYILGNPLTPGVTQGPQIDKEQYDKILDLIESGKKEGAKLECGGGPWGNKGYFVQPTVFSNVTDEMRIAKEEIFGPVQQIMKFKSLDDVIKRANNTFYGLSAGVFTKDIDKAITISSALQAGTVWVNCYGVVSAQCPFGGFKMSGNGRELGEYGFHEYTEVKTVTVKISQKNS
HPGD inh = qHTS Assay for Inhibitors of HPGD (15-Hydroxyprostaglandin Dehydrogenase) | 4.3% of 150,000 active | purified HPGD, NADH fluorescence kinetic, PGE2 substrate | Potency, µM, without a hit: at the top dose activity change, negative = inhibition, hits mostly inhibitors | 15-hydroxyprostaglandin dehydrogenase [NAD(+)] (Homo sapiens), P15428; note: potency is the fitted concentration of half-maximal effect
Target sequence (P15428 whole entry, looked up): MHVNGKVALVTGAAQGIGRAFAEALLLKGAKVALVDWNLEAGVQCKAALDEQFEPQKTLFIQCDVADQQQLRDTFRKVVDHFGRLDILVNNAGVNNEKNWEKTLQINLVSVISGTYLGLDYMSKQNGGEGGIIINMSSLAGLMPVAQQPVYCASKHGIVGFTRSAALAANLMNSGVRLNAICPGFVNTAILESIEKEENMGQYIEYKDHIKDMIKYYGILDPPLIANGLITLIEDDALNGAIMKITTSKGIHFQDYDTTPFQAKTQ
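20 nM HPGD preincubated 15 min at room temperature with compound in 50 mM Tris-HCl pH 8, 0.01% Tween 20. Started with 1 mM NAD+ and 30 uM prostaglandin E2; NADH fluorescence (360/450 nm) read 5 times over 30-s intervals, last minus first.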
PNC assembly inh = High Content Assay for Compounds that inhibit the Assembly of the Perinucleolar Compartment; PC3M PTB-GFP, PNC prevalence imaging, 16 h; hits give low values; activity change (PNC), negative = inhibition, % at 10 µM; 3.1% of 140,000 active;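 active = readout at or below -70, meaning at least 70% loss of cells showing the perinucleolar compartment, a nuclear body marking cancer cells; inconclusive = readout between -30 and a set limit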;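 note: plate controls were DMSO wells for no effect and camptothecin positive control wells for full effect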
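PC3M cells stably expressing PTB-GFP, 750–1000 cells/well, treated 16 h at 37 °C with compound (23 nl of library stock), in duplicate. After paraformaldehyde fixation and Hoechst stain, imaged at 20x; PNC prevalence scored by image analysis.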
ALOX12 inhib = qHTS Assay for Inhibitors of 12-hLO (12-human lipoxygenase); purified 12-hLO, xylenol orange hydroperoxide absorbance; 0.12% of 150,000 active; Potency, µM (titrated, usually from 57.1 µM), inactives show at the highest dose activity change, negative = inhibition, usual class: inhibitors; active = well fitted inhibition curve with a large enough effect; inconclusive = small, poorly fitted or top-dose-only effect; note: potency is the fitted concentration of half-maximal effect; nearly all actives have a fitted effect of over 55% in size
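Xylenol orange chromogenic assay: hydroperoxide from 12hLO oxidises Fe(II), giving red-shifted Fe(III)-XO absorbance. Conditions: 150 nM enzyme, 40 uM arachidonic acid, 25 mM Hepes pH 7.0, 0.01% Triton X-100, 30 min, room temperature.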
The depositor's hits bear a star; ? = inconclusive; . = no result shown; ! = a repeat was not active; [ ] = dose if it differs, or a comment. Most compounds without a hit are left out; they make up all but 10% or so of the library. Unless noted, calls come from the whole dose curve; as a rule, active = well fitted inhibition curve with a large enough effect (not every such curve was filed as active); inconclusive = small, poorly fitted or top-dose-only effect, or another doubt; inactive = no such curve, though single readings can be large or run the other way. Unless noted, % is set by controls: 0 for no effect and ±100 for the full control effect.

SMILES | LMNA splice mod | ALDH1A1 block | HPGD inh | PNC assembly inh | ALOX12 inhib
CN(C)c1ccc(-c2cncnc2NCc2cccs2)cc1 | 0.9% | ? | ? | . | 1.0%
Cc1ccc(Cc2cnc(NC(=O)c3ccco3)s2)cc1 | ? | -10.5% | -6.4% | 13.5 | 5.5%
CC(=O)OCC(=O)[C@@]1(O)CCC2C3C[C@H](C)C4=CC(=O)C=CC4(C)C3C(O)CC21C (stereo partly specified) | ? | 0.3% | -4.8% | . | -1.0%[0.00818 µM]
COc1ccc(CCNC(=O)CCNS(=O)(=O)c2cccc3nonc23)cc1OC | 6.8% | ? | -9.9% | -26.3 | 4.7%
O=C(O)CCSc1nc2ccccc2s1 | -4.7% | 25.1µM* | ? | ? | 5.2%
CCCCNC(=O)c1cnc2sc(N3CCCCCC3)nn2c1=O | -18.3%[46 µM] | . | . | . | .
CC(=O)c1ccc(NS(=O)(=O)c2ccc(C(C)(C)C)cc2)cc1 | . | 12.6µM* | . | . | .
CN(C)S(=O)(=O)c1ccc(C(=O)OCC(=O)Nc2ccccc2OC(F)F)cc1 | 5.3% | -6.5% | -0.1% | 27.1 | 3.5%
CCc1nn2c(=O)cc(COC(=O)c3ccccc3NC(=O)c3cccs3)nc2s1 | 10.3%[46 µM] | . | . | . | .
CCOC(=O)c1c(N)sc2c1CCC1C(=O)N(C3CCCCC3)C(=O)C21 (stereo unspecified) | -10.2% | 12.6µM* | ? | -5.9 | -10.1%
O=C1CSc2ccc(C(=O)NCCC3=CCCCC3)cc2N1 | 9.7% | 6.9% | -6.4% | 67.9 | 4.8%
O=C(O)c1ccc(CSc2nc(-c3ccccc3)cc(C(F)(F)F)n2)cc1 | 14.6% | 7.6% | -13.7% | ? | 2.6%
O=C(CN1CCCCCC1)Nc1ccccc1 | 7.1%[46 µM] | 7.94µM* | . | . | .
CCCCc1nn2c(=O)cc(COC(=O)c3cccc(Cl)c3)nc2s1 | 8.4%[46 µM] | . | . | . | .
O=C1NN(c2ccc(F)c(Cl)c2)C(=O)/C1=C\c1cccc(OC(=O)c2cccs2)c1 | -1.3% | ? | 10µM* | 4.0 | ?
C/C(=N\NC(=O)c1cc(-c2cccnc2)nc2ccccc12)c1ccc(O)cc1O | ? | ? | -22.8% | -92.2* | 2.9%
CCC1CN(C(=O)N2CCC(C(=O)N3CCN(c4ccccc4F)CC3)CC2)c2ccccc2O1 (stereo unspecified) | -6.2%[46 µM] | . | . | . | .
Cc1c(NC(=O)c2ccc(N(Cc3ccccc3)S(C)(=O)=O)cc2)c(=O)n(-c2ccccc2)n1C | . | 11.5% | . | . | .
S=C(NNc1ccnc2cc(Cl)ccc12)Nc1ccccc1Cl | ? | ? | 25.1µM* | 16.5 | -15.7%
Cc1ccc(NC(=O)c2sc3nc4c(c(-c5ccco5)c3c2N)CCC4)cc1 | ? | 4.47µM* | -24.4% | 13.9 | -29.2%
CC(=O)c1cccc(CN2CCCC(C(=O)c3ccc4c(c3)OCO4)C2)c1 (stereo unspecified) | 12.9%[46 µM] | 28.2µM* | . | . | .
C/C1=C/CC(C)(C)/C=C/C/C(C)=C/CC1 | -24.6% | 3.6% | -8.8% | . | 5.2%
CCOC(=O)c1cnn(-c2c(Cc3ccccc3)c(C)nc3c(-c4ccccc4)c(C)nn23)c1N | 0.2% | 0.1µM* | -7.9% | -27.5 | 1.4%
Cn1cccc1C(=O)N1CCC[C@@]2(CCN(c3ccccc3)C2)C1 | . | ? | -11.1% | . | -13.4%
CC(Cl)C(=O)NNc1cccc(Cl)n1 (stereo unspecified) | 6.6% | 20µM* | -13.2% | 8.1 | -4.1%
SMILES | LMNA splice mod | ALDH1A1 block | HPGD inh | PNC assembly inh | ALOX12 inhib
O=C(COC(=O)c1ccccc1OCc1ccc(Cl)cc1)NC1CC1 | -5.7%[0.0737 µM] | -3.2% | -10.0% | 8.0 | 2.9%
COCCOC(=O)C1=C(C)Nc2cc(=O)[nH]c(=O)n2C1c1cccc([N+](=O)[O-])c1 (stereo unspecified) | -1.1% | ? | 0.1% | -109.0* | -5.4%
O=C(CSc1nc(=O)n(CCN2CCOCC2)c2c1CCC2)Nc1cccc(Cl)c1 | -0.4%[46 µM] | . | . | . | .
C[C@](N)(Cc1ccc(O)c(O)c1)C(=O)O | ? | 5.62µM*! | ? | 19.7 | -19.4%
CCOC(=O)C1CCCN(C(=O)c2ccc3c(c2)N(Cc2ccccc2)C(=O)c2ccccc2S3=O)C1 (stereo unspecified) | -6.0%[46 µM] | 20µM* | . | . | .
Cc1ccnc(NC(c2cccnc2)c2ccc3cccnc3c2O)c1 (stereo unspecified) | . | 10µM* | . | . | .
Cc1c(-c2ccccc2)nc2ccccc2c1C(=O)NCc1cccs1 | -13.9% | 14.1µM* | ? | -18.0 | -7.9%
O=C(CCCNS(=O)(=O)c1cccc2nsnc12)NCc1ccccc1 | ? | 5.01µM* | . | ? | -4.1%
O=C(NNC(=S)Nc1cccc(C(F)(F)F)c1)c1ccccc1Cl | ? | 8.91µM* | -19.9% | -4.0 | -3.7%
COc1cccc(CNCCSc2nnnn2-c2ccccc2)c1OC | 19.3%[46 µM] | . | . | . | .
CSc1cccc(NS(=O)(=O)c2cccc3nsnc23)c1 | ? | ? | -14.3% | 11.5 | -14.0%
N#CC(=C=[N-])c1nc2ccccc2nc1-[n+]1cccc(NC(=O)c2ccccc2)c1 | . | 14.1µM*! | . | . | .
CN(C)c1ccc(C(=O)NCC2CCCO2)cc1 (stereo unspecified) | -2.1% | 1.0% | 14.1µM* | ? | -0.5%
CCCN(CCC)C(=O)c1ccc2c(c1)OCO2 | 1.5% | 3.9% | 25.1µM* | 23.8 | -2.9%
COC(=O)c1c(NC(=O)c2ccoc2C)sc2c1CCC2 | 6.2% | ? | ? | -109.2* | -6.2%
O=C1c2cccc3cccc(c23)C(=O)N1Cc1ccccc1 | ? | 3.6% | . | . | .
COC(=O)c1sc(NC(=O)CC(C)C)c(C(=O)OC)c1C | 10.8% | ? | -21.5% | 26.9 | -2.1%
CC(C)CCNS(=O)(=O)c1ccc(N2CCCCS2(=O)=O)cc1 | -1.2%[46 µM] | . | . | . | .
CC(=O)c1ccc(NC(=O)CCNS(=O)(=O)c2cccc3nonc23)cc1 | -9.1% | ? | -10.5% | -25.5 | -2.7%
CCCCC1=NN(C(=O)c2cccnc2)C(O)(C(F)(F)F)C1 (stereo unspecified) | . | 1.0% | . | . | .
O=[N+]([O-])c1cc(C(F)(F)F)ccc1N1CCC(O)CC1 | . | 11.2µM* | . | . | .
CCN1C(=O)C(CC(=O)Nc2ccc(F)cc2)N(CCc2ccc(OC)cc2)C1=S (stereo unspecified) | ? | 10µM* | . | . | .
CN(C1CCCCC1)S(=O)(=O)c1ccc2c(c1)c(=O)c(C(=O)NCCN1CCCC1)cn2C | -3.7% | 7.94µM* | -10.5% | ? | 0.6%
CN1CC2([N+](=O)[O-])CC=C(OCCO)C([N+](=O)[O-])(C1)C2 (stereo unspecified) | -8.1% | 3.2% | -10.5% | -114.6* | 0.2%
Cc1ccc(C(=O)CSc2ncnc3sc4c(c23)CCC(C)C4)cc1 (stereo unspecified) | -11.1% | -12.7% | -12.8% | -118.9* | 0.1%
O=C(O)c1ccccc1SC1CC(=O)N(c2ccccc2)C1=O (stereo unspecified) | -7.0% | 2.51µM* | -4.1% | 64.4 | -2.5%
O=C(NC1CCCCC1)C(c1ccc2ncccc2c1)N(Cc1ccc2c(c1)OCO2)C(=O)c1ccc2c(c1)OCCO2 (stereo unspecified) | ? | 28.2µM* | -13.9% | -24.5 | 1.8%
Cc1cc(C)nc(N2CCC(C(=O)NCCc3ccc(Cl)cc3)CC2)n1 | ? | 0.9% | . | . | .

High-throughput results: PubChem BioAssay, National Center for Advancing Translational Sciences (NCATS)
